# Assay outcomes from PubChem.
# hNpr1 antagonist: blocks ANP-stimulated signaling of human Npr1 receptor | P16066 | HEK293 hNpr1 GloSensor cGMP, ANP-stimulated luminescence | Potency, µM (top dose mostly 46.3 µM), inactives show at the highest dose activity change, negative = inhibition, actives largely listed as inhibitors | 76,000 compounds, 1.6% hits | AID 1347048; calls by dose curve; also: nearly all actives have a fitted effect of over 60% in size
#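 HEK293 cells stably expressing human Npr1 and cGMP GloSensor pGS-40F, loaded 2 h with 2% GloSensor reagent, given compound 30 min at room temperature. Luminescence read before and 20 min after 0.1 nM hNppA.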
# GPT2 inh: GPT2 alanine aminotransferase inhibition; Q8TD30; Recombinant GPT2, coupled pyruvate oxidase/HRP Amplex Red fluorescence; Potency, µM (top dose mostly 57.7 µM), without a hit: top-dose activity change, negative = inhibition, hits mostly inhibitors; 100,000 compounds, 0.25% hits; also: nearly all actives have a fitted effect of over 60% in size
#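 Fluorescence of coupled pyruvate oxidase/HRP/Amplex Red system (50uM Amplex, 30 min, dark) reports pyruvate formed by GPT2. Enzyme reaction: 10ng/uL GPT2, 2mM L-alanine, 250uM a-KG, 30 min room temperature, pH 7.5; 50uM AOA control.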
# HEK293 tox: HEK 293 cell cytotoxicity. HEK 293 viability, ATP luminescence (CellTiter-Glo), 48-72 h. Potency, µM (doses to about 115 µM), for inactives: at the highest dose activity change, negative = cytotoxicity, most hits filed as inhibitors. 94,000 compounds, 6.6% hits; also: nearly all actives have a fitted effect of over 60% in size
#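 250 HEK 293 cells/well; compound by pintool; incubated 48 or 72 hr at 37 degree Celsius; CellTiter-Glo added, 10 min RT, luminescence imaged.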
# 3T3 cytotox: kills NIH 3T3 cells. 94,000 compounds, 4.3% hits. NIH 3T3 viability, CellTiter-Glo ATP luminescence, 48-72 h. AID 1345082. Potency, µM (top dose mostly 96.7 µM), inactives show at the top dose activity change, negative = cytotoxicity, hits mostly inhibitors; also: nearly all actives have a fitted effect of over 55% in size
#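 Luminescent ATP readout (CellTiter-Glo, 10 min RT) after 48 or 72 hr compound exposure of NIH 3T3 cells seeded at 400 cells/well in 1536-well format; quantitative HTS.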
# Luciferase inh: inhibitors of firefly (Photinus pyralis) luciferase; P08659; purified P. pyralis luciferase, luminescence, biochemical; Potency, µM (highest dose often 115 µM), hits mostly inhibitors; 76,000 compounds, 2.5% hits; AID 1347043; also: nearly all actives have a fitted effect of over 65% in size
# Target sequence (P08659 whole entry, looked up): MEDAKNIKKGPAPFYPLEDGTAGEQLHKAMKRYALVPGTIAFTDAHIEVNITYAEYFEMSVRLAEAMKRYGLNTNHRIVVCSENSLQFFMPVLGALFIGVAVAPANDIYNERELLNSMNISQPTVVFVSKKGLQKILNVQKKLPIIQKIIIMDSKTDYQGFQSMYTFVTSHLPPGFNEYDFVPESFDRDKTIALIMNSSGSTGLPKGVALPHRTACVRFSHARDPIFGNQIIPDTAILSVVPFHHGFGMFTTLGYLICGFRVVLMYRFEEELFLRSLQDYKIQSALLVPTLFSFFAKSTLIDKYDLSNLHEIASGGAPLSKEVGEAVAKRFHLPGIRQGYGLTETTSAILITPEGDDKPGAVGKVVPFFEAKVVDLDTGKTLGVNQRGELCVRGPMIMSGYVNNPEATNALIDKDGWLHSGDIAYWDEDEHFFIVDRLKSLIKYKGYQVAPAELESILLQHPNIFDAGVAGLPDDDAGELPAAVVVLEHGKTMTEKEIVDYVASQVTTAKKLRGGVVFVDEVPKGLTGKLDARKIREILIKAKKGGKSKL
#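 Inhibitors were tested against purified firefly luciferase in a biochemical, low-substrate format (both substrates at 10uM) and luminescence measured with a CCD imager.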
# The depositor's hits bear a star; i = inactive; ? = inconclusive; nt = no result given; [ ] = remark or other dose. Sampled rows, rich in hits. Any-hit rate of the full collection: about 10%. Unless noted, calls follow the shape of the dose curve; as a rule, active = well fitted curve in the direction sought with a large enough effect; inconclusive = small, poorly fitted or top-dose-only effect, or another doubt; inactive = no such curve, though single readings can be large; an effect the other way counts as inactive or inconclusive. % is scaled to controls: 0 for no effect and ±100 for the full control effect; potency is read from the fitted curve at half-maximal effect.
SMILES,hNpr1 antagonist,GPT2 inh,HEK293 tox,3T3 cytotox,Luciferase inh
CNC(=O)C1CCN(c2nccc(Nc3ccccc3Cl)n2)CC1,nt,-13%[88.5 µM],?,?,nt
CSc1ccc(-c2cccc(C(=O)NCCNC(=O)c3ccc(Cl)cc3)c2)cc1,nt,-16%,-27%,?,nt
COc1cc(-c2nc(-c3c(C)noc3C)cc3cc(CN(C)C)oc23)ccn1,-13%[70.6 µM],-24%[88.5 µM],79µM*,40µM*,i
Cc1ccccc1C(=O)N1CCC(n2cc(-c3nc(-c4ccccc4)no3)nn2)C1 (configuration not stated),7.9µM*,i,?,?,?
COCCc1nncn1C1CCN(C(=O)c2ccc(Br)cc2)CC1,1%,-7%,6%,i,i
O=C(CN1C(=O)C(c2ccccc2)=NC12CCCCC2)NCc1ccccc1,0%,3%,45µM*,?,i
CN1C[C@H](C(=O)Nc2ccccc2)C[C@H]1c1cccc(C(F)(F)F)c1,-15%[70.6 µM],-29%[88.5 µM],79µM*,45µM*,i
CCN1c2cc(C(=O)Nc3cccc(Br)c3)ccc2C(=O)N2CCCCC21 (configuration not stated),-7%,i,18µM*,18µM*,i
O=C(O)CCn1ncc2cc(OCC3CCN(C(=O)CC4CC4)CC3)ccc21,6%[70.6 µM],-13%[88.5 µM],3%[172 µM],50µM*,?
COc1ccc2[nH]c(C[C@@H]3C[C@@H](C(C)C)[C@H](CNC(=O)C4CCC4)C=C3C)nc2n1,?,-38%[88.5 µM],45µM*,63µM*,i
CNC(=O)c1cc(C)nc2onc(C3CCN(C(C)=O)C3)c12 (configuration not stated),nt,nt,i,2%[138 µM],nt
COc1ccc(-c2ccc(C(=O)NCc3ccccc3F)c(Cl)c2)nn1,nt,nt,?,-30%,nt
CC(C)NC(=O)c1ccc2oc(-c3ccnc(Cl)c3)nc2c1,nt,1%[88.5 µM],?,-22%[138 µM],nt
O=C(Cc1c[nH]c2ncc(-c3ccccc3)cc12)NCCN1CCOCC1,3%[70.6 µM],-3%[88.5 µM],-16%[172 µM],?,i
O=C1Nc2ccccc2C12CN([S+](=O)([O-])c1cccc(C(F)(F)F)c1)C2,nt,i,-22%,?,nt
COc1ccc(/C=C/c2ccc3c(c2)C(=O)N2CC[C@H](N)[C@H]2C(=O)N3)cc1,1%[70.6 µM],5%[88.5 µM],100µM*,?,20µM*
COc1ccc2cc(C(=O)N3CCC(Cc4ccc(C(=O)NC5CC5)cc4)CC3)[nH]c2c1,?,i,35µM*,28µM*,i
O=C(Nc1ccc(Cl)cc1)C1=NO[C@@H]2CN(c3ccccn3)C[C@H]12,3%[70.6 µM],-11%[88.5 µM],?,-20%[138 µM],i
Cc1nn2c(c1-c1ccccc1N1CCCC1)N(C(=O)C1CCOCC1)CCC2,-2%[70.6 µM],i,100µM*,?,i
CC(C)NC(=O)c1cnc2c(c1)N(C(=O)Cc1ccc(C(C)C)cc1)CCC2,-18%[70.6 µM],-6%[88.5 µM],?,?,i
COc1ccc(-c2nnc(C[C@@H]3C[C@@H](C(C)C)[C@H](CN4CCN(c5ncccn5)CC4)C=C3C)o2)cc1,-27%,-6%,40µM*,?,i
O=C(c1ccc(C2CCCNC2)cc1)N1CCC(Oc2cccc(F)c2)CC1 (configuration not stated),-14%,?,28µM*,40µM*,i
CN1CC(=O)N(C2CCCC2)Cc2c1ncnc2N1CCCC1,nt,4%[88.5 µM],-22%[172 µM],-10%[138 µM],nt
O=C(NCc1ccc2c(c1)OCO2)c1cc(-c2cc(Cl)cc(Cl)c2)c2cccn2n1,nt,-5%,?,-10%,nt
O=C(CCCC1C(=O)Nc2ccccc21)NCCc1noc(-c2ccccc2)n1 (configuration not stated),-22%,-4%,?,?,i
Cc1ccc(CN2CCC(N3CCCC(C(=O)NCCc4ccccc4)C3)CC2)o1 (configuration not stated),4%,i,?,-25%,i
Cc1ccc(CC(=O)N2CCc3cn(C)c4cccc(c34)C2)cc1,3%,i,79µM*,?,i
COc1ccccc1-c1nc(-c2c(C)noc2C)cc2cc(CN(C)C)oc12,1%[70.6 µM],i,?,?,i
Cc1nc(-c2ccc(Cl)cc2)n(Cc2ccc(F)cc2)c(=O)c1CCO,-6%,-7%,20µM*,?,i
